Reference: PubChem BioAssay (Tox21)
Where “and” joins values, the source holds several entries; their conditions need not be identical. Equal entries are not always repeated. Results filed as inconclusive are left out. Calls of active or inactive are those of the source. Unless noted, calls come from the whole dose curve; as a rule, active = well fitted curve in the direction sought with a large enough effect in the repeat runs; inconclusive = weak or mixed curves; inactive = no such curve, though single readings can be large; an effect the other way counts as inactive or inconclusive.

Tests used:
[1] = qHTS assay to identify small molecule antagonists of the estrogen related receptor (ERR) signaling pathway from Tox21 library - cell viability counter screen (AID 1224834); note: nearly all actives have a fitted effect of over 30% in size; note: potency is the fitted concentration of half-maximal effect
Procedure, shortened: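 ERR reporter cells, 2,000 per well, rested 6 h, then exposed to compound in DMSO for 17.5 hours at 37 C. Viability read as fluorescence after 30 min with CellTiter-Fluor.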

[2] = target: Luciferin 4-monooxygenase (Photinus pyralis) (UniProt P08659); experiment: qHTS assay to identify small molecule inhibitors of firefly luciferase (AID 1224835); note: nearly all actives have a fitted effect of over 25% in size; note: potency is the fitted concentration of half-maximal effect
Chain of Luciferin 4-monooxygenase (Photinus pyralis) (P08659 whole entry, looked up): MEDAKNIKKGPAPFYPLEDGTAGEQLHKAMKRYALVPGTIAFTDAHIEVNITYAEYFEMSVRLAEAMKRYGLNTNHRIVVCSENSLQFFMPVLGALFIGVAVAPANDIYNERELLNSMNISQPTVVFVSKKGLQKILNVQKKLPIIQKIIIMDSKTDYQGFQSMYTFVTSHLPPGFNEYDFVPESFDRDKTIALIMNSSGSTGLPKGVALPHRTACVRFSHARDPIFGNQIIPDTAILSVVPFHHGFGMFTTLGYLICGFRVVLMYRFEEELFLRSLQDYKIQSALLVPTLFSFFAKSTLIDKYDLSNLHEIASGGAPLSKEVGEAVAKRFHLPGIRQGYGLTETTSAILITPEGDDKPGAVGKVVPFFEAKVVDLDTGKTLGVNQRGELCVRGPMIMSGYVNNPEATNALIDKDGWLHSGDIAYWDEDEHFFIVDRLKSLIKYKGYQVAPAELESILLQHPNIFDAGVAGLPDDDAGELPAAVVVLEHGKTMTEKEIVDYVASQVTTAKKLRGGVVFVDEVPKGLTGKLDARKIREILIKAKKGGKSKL
Procedure, shortened: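 Inhibition of purified Photinus luciferase is measured by luminescence. Substrate levels (D-luciferin, ATP) sit at their KM values. Each compound is tested in a concentration series.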

[3] = qHTS assay to identify small molecule agonists of the constitutive androstane receptor (CAR) signaling pathway - cell viability counter screen (AID 1224836); note: nearly all actives have a fitted effect of over 45% in size; note: potency is the fitted concentration of half-maximal effect
Procedure, shortened: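 Viability read-out: CellTiter-Fluor fluorescence after 23 h compound exposure at 37 C/5% CO2 in double-stable HepG2-CYP2B6-hCAR cells, with PK11195 present at 0.75 uM final; compounds tested in 15-point titration.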

[4] = qHTS assay to identify small molecule antagonists of the constitutive androstane receptor (CAR) signaling pathway - cell viability counter screen (AID 1224837); note: nearly all actives have a fitted effect of over 45% in size; note: potency is the fitted concentration of half-maximal effect
Procedure, shortened: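 HepG2 cells stably carrying hCAR and CYP2B6-2.2kb reporter, stimulated with 50 nM CITCO and compounds at 15 concentrations for 23 h at 37 C. Viability measured by CellTiter-Fluor fluorescence.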

[5] = target: Nuclear receptor subfamily 1 group I member 3 (Homo sapiens) (UniProt Q14994); experiment: qHTS assay to identify small molecule antagonists of the constitutive androstane receptor (CAR) signaling pathway (AID 1224838); note: nearly all actives have a fitted effect of over 40% in size; note: potency is the fitted concentration of half-maximal effect
Chain of Nuclear receptor subfamily 1 group I member 3 (Homo sapiens) (Q14994 whole entry, looked up): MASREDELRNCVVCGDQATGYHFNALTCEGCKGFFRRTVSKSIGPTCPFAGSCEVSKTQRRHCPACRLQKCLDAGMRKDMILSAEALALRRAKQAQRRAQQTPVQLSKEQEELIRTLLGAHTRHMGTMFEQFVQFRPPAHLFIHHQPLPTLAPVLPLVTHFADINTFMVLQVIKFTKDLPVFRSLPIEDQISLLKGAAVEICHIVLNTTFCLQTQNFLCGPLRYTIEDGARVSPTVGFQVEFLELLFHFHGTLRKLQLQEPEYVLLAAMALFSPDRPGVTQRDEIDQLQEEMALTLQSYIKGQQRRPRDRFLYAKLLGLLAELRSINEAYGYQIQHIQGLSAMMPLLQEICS
Procedure, shortened: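 HepG2 cells stably carrying hCAR and a CYP2B6-2.2kb luciferase reporter, seeded 4 hrs before compound (15 concentrations). Stimulated with 50 nM CITCO for 24 hr at 37 C. ONE-Glo luminescence read after 30 min at room temperature.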

[6] = target: Nuclear receptor subfamily 1 group I member 3 (Homo sapiens) (UniProt Q14994); experiment: qHTS assay to identify small molecule agonists of the constitutive androstane receptor (CAR) signaling pathway (AID 1224839); note: nearly all actives have a fitted effect of over 15% in size; note: potency is the fitted concentration of half-maximal effect
Procedure, shortened: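 Luminescence read-out (ONE-Glo, 30 min, room temperature) from double-stable HepG2-CYP2B6-hCAR cells exposed 24 h to 15-point compound series in presence of 0.75 uM PK11195 final.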

[7] = qHTS assay to identify small molecule antagonists of the estrogen related receptor signaling pathway with the pleiotropic PPARgamma coactivator (PGC) from Tox21 10K library - cell viability counter screen (AID 1224840; active = well fitted cell-killing curve with a large enough effect in the repeat runs, not every such curve was filed as active; note: nearly all actives have a fitted effect of over 40% in size; note: potency is the fitted concentration of half-maximal effect)
Procedure, shortened: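 PGC/ERR cells (2,000/well) plated 6 h, then compound-treated for 17.5 h at 37 C. Viability measured by CellTiter-Fluor fluorescence after 30 min at 37 C, multiplexed with the pathway assay.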

[8] = qHTS assay to identify small molecule antagonists of the estrogen related receptor signaling pathway with the pleiotropic PPARgamma coactivator (PGC) from Tox21 10K library (AID 1224841; call rule not given here; note: actives are mostly falling curves and most rising ones were filed inactive; nearly all actives have a fitted effect of over 50% in size; note: potency is the fitted concentration of half-maximal effect)
Procedure, shortened: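 PGC/ERR cell line, 2,000 cells/well, pre-incubated 6 hours at 37 C, then exposed to compounds for 18 hours at 37 C; luciferase read with One-Glo luminescence after 30 min at room temperature.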

[9] = qHTS assay to identify small molecule agonists of the estrogen related receptor signaling pathway with the pleiotropic PPARgamma coactivator (PGC) from Tox21 10K library (AID 1224842); note: nearly all actives have a fitted effect of over 15% in size; note: potency is the fitted concentration of half-maximal effect
Procedure, shortened: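 Luminescence from One-Glo (30 min, room temperature) measured after PGC/ERR cells had 18 h at 37 C with pinned compound (23 nL in DMSO). Cells had been seeded at 2,000 per well and pre-incubated 6 h.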

[10] = target: Thyrotropin receptor (Homo sapiens) (UniProt P16473); experiment: qHTS assay to identify small molecule agonists of the thyroid stimulating hormone receptor (TSHR) signaling pathway (AID 1224843; calls by dose curve; note: nearly all actives have a fitted effect of over 45% in size; note: potency is the fitted concentration of half-maximal effect)
Chain of Thyrotropin receptor (Homo sapiens) (P16473 whole entry, looked up): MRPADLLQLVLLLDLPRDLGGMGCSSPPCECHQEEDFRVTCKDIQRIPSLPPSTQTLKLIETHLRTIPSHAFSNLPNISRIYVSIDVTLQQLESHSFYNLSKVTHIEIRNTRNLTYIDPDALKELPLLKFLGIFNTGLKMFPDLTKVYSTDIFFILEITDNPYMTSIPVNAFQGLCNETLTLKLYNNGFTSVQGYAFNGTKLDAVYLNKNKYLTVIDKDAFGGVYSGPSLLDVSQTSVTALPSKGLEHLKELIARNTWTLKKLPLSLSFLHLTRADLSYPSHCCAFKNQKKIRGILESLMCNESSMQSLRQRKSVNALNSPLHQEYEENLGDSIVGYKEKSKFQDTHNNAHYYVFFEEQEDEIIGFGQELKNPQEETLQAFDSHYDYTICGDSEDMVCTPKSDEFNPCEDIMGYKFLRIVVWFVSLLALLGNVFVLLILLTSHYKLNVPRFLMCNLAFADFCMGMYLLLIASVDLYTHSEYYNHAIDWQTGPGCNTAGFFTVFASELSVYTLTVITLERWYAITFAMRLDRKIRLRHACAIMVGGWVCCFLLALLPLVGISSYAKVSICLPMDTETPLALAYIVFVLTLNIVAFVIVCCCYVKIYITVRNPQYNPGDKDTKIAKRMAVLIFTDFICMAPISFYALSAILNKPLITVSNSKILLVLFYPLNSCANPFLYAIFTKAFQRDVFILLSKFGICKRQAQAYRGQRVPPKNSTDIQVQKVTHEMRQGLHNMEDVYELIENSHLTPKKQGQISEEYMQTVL
Procedure, shortened: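 Screening of the Tox21 10K collection used HEK293 cells engineered with TSHR at 800 cells per well. After a 30-min room-temperature compound exposure, HTRF cAMP reagents were added and fluorescence recorded 1 h later.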

[11] = qHTS assay to identify small molecule agonists of the hypoxia (HIF-1) signaling pathway - cell viability counter screen (AID 1224844; calls by dose curve; note: nearly all actives have a fitted effect of over 50% in size; note: potency is the fitted concentration of half-maximal effect)
Procedure, shortened: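 HRE-bla ME-180 cells, 2,000/well in 0.5% dialyzed FBS medium, treated 17 h at 37C with compounds. Viability read in the same wells as the bla reporter, by CellTiter-Glo luminescence after 30 min at room temperature.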

[12] = qHTS assay to identify small molecule agonists of H2AX (AID 1224845; active = well fitted activation curve with a large enough effect in the signal ratio in the repeat runs, not every such curve was filed as active; the % refers to the signal ratio; note: potency is the fitted concentration of half-maximal effect)
Procedure, shortened: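 Phospho-H2AX Ser139 measured by HTRF (ex 320 nm; em 665 and 620 nm) after 24 hr antibody incubation. Compounds, 15 concentrations, 0.76% DMSO, were applied to CHO-K1 cells for 3hr at 37C before lysis.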

[13] = qHTS assay to identify small molecule agonists of the hypoxia (HIF-1) signaling pathway (AID 1224846; active = well fitted activation curve with a large enough effect in the signal ratio in the repeat runs, not every such curve was filed as active; the % refers to the signal ratio; note: potency is the fitted concentration of half-maximal effect)
Procedure, shortened: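 HRE-bla ME-180 beta-lactamase reporter cells in medium with 0.5% dialyzed FBS, pre-incubated 5 h then exposed to compounds 17 h at 37C, 5% CO2; reporter induction read with CCF4-AM FRET substrate.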

[14] = qHTS assay to identify small molecule agonists of H2AX - cell viability counter screen (AID 1224847; calls by dose curve; note: nearly all actives have a fitted effect of over 30% in size; note: potency is the fitted concentration of half-maximal effect)
Procedure, shortened: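 CHO-K1 wt, 1000 cells/well, o/n 37C; cpds 15 conc, 3 h 37C, 0.76% DMSO; CellTiter-Glo, 30 min RT, luminescence.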

[15] = qHTS assay to identify small molecule antagonists of the estrogen related receptor (ERR) signaling pathway from Tox21 library (AID 1224848); note: nearly all actives have a fitted effect of over 50% in size; note: potency is the fitted concentration of half-maximal effect
Procedure, shortened: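 Antagonist-mode screen of the Tox21 10K library in an NTP-provided ERR reporter cell line; 18 h compound exposure at 37 C, luminescence measured with ONE-Glo.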

[16] = qHTS assay to identify small molecule agonists of the estrogen related receptor (ERR) signaling pathway from Tox21 library (AID 1224849; calls by dose curve; note: nearly all actives have a fitted effect of over 15% in size); settings: ERR reporter cell line, ONE-Glo luciferase, 18 h; at 92.4 µM (top of the series) unless noted
Procedure, shortened: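 ERR reporter cells (NTP line) pre-incubated 6 hours at 37 C, then exposed to compounds for 18 hours at 37 C. ONE-Glo luciferase luminescence was read after 30 minutes at room temperature.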

[17] = qHTS RealTime-Glo MT Cell Viability Assay in HEK293 cells - 32 hour (AID 1224868); note: nearly all actives have a fitted effect of over 50% in size; note: potency is the fitted concentration of half-maximal effect
Procedure, shortened: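 Quantitative high-throughput screen of the Tox21 10K library in HEK293: cells and RealTime-Glo reagents plated together, compound added at 5 h, luminescence monitored through 40 h at 37 C.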

[18] = A CellTox Green Cytotoxicity Assay to monitor cytotoxicity in HEK293 cells - 0 hour (AID 1224869); note: nearly all actives have a fitted effect of over 50% in size
Procedure, shortened: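 HEK293 cells, 600/well, were preincubated 5 hours and then exposed to compounds at 37 C for up to 40 hours. A cell-impermeant cyanine dye staining dead-cell DNA was read by fluorescence at 0, 8, 16, 24, 32 and 40 h time points.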

[19] = qHTS RealTime-Glo MT Cell Viability Assay in HepG2 cells - 40 hour (AID 1224870); note: nearly all actives have a fitted effect of over 50% in size; note: potency is the fitted concentration of half-maximal effect
Procedure, shortened: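 Real-time viability: cells seeded at 600 per well together with NanoLuc and cell-permeant prosubstrate, compounds added after 5 h incubation. Luminescence tracked at 0, 8, 16, 24, 32 and 40 h of exposure.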

[20] = qHTS RealTime-Glo MT Cell Viability Assay in HepG2 cells - 24 hour (AID 1224867); note: nearly all actives have a fitted effect of over 50% in size; note: potency is the fitted concentration of half-maximal effect
Procedure, shortened: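 Compound treatment began 5 h after plating HepG2 cells (600/well) with NanoLuc luciferase and prosubstrate. Plates stayed at 37 C for 40 h; luminescence was captured at six time points, 0 h through 40 h.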
% is set by controls: 0 for no effect and ±100 for the full control effect.

CCC(C)(C)C1CCCCC1OC(C)=O (stereo not given)
inactive: Potency [1] | Potency [2] | Potency [3] | Potency [4] | Potency [5] | Potency [6] | Potency [7] | Potency [8] | Potency [9] | Potency [10] | Potency [11] | Potency [12] | Potency [13] | Potency [14] | Potency [15] | activity change, positive = activation [16] -0.855% | Potency [17] | Potency [18] | Potency [19]

CCCCCCCCCCCC[N+](C)(C)CCCCCCCCCCCC
inactive: Potency [6] | Potency [9] | activity change, positive = activation [16] -72.6% | Potency [18]
active: Potency [1] 27.3 µM | Potency [2] 79.6 µM | Potency [3] 27.3 µM | Potency [4] 24.3 µM | Potency [5] 27.3 µM | Potency [7] 27.3 µM | Potency [10] 24.3 µM | Potency [11] 21.9 µM | Potency [14] 28.4 µM | Potency [15] 13.7 µM | Potency [20] 7.76 µM | Potency [17] 5.49 µM | Potency [19] 6.92 µM

C1CCCC1
inactive: Potency [1] | Potency [2] | Potency [3] | Potency [4] | Potency [5] | Potency [6] | Potency [7] | Potency [8] | Potency [9] | Potency [10] | Potency [11] | Potency [12] | Potency [13] | Potency [14] | Potency [15] | activity change, positive = activation [16] 9.59% | Potency [20] | Potency [17] | Potency [18] | Potency [19]

O=C(O)c1c(Cl)cccc1Cl
inactive: Potency [1] | Potency [2] | Potency [3] | Potency [4] | Potency [5] | Potency [6] | Potency [7] | Potency [10] | Potency [11] | Potency [12] | Potency [13] | Potency [14] | Potency [17] | Potency [18] | Potency [19]

O=c1[nH]sc2ccccc12
inactive: Potency [6] | Potency [9] | Potency [12] | activity change, positive = activation [16] -73.9% | Potency [18]
active: Potency [1] 61.1 µM | Potency [2] 20 µM | Potency [3] 54.5 µM | Potency [4] 27.3 µM | Potency [5] 21.7 µM | Potency [7] 48.6 µM | Potency [8] 27.3 µM | Potency [11] 21.9 µM | Potency [14] 101 µM | Potency [15] 43.3 µM | Potency [20] 21.9 µM | Potency [17] 30.9 µM | Potency [19] 21.9 µM

Clc1ccc2cc3ccccc3cc2c1
active: Potency [6] 54.4 µM | Potency [9] 68.5 µM | Potency [13] 30.9 µM
inactive: Potency [1] | Potency [2] | Potency [3] | Potency [4] | Potency [5] | Potency [7] | Potency [11] | Potency [14] | Potency [15] | activity change, positive = activation [16] 8.76% | Potency [20] | Potency [18] | Potency [19]

CC(C)=CCOc1ccc(/C=C/C(=O)c2ccc(OCC=C(C)C)cc2OCC(=O)O)cc1
active: Potency [8] 21.1 µM
inactive: Potency [1] | Potency [2] | Potency [3] | Potency [4] | Potency [5] | Potency [6] | Potency [7] | Potency [9] | Potency [10] | Potency [11] | Potency [12] | Potency [14] | activity change, positive = activation [16] -23.7% [at 42.5 µM] | Potency [20] | Potency [17] | Potency [18] | Potency [19]

CC(C)CCCCCCCCCCCCCCC(=O)O
inactive: Potency [1] | Potency [3] | Potency [4] | Potency [5] | Potency [6] | Potency [7] | Potency [8] | Potency [9] | activity change, positive = activation [16] -17% | Potency [20] | Potency [18] | Potency [19]
active: Potency [2] 35.6 µM | Potency [11] 17.4 µM | Potency [14] 1.6 µM

C[C@H](CCC(=O)O)[C@H]1CC[C@H]2[C@@H]3CC[C@@H]4C[C@H](O)CC[C@]4(C)[C@H]3CC[C@]12C
inactive: Potency [1] | Potency [2] | Potency [3] | Potency [4] | Potency [5] | Potency [6] | Potency [7] | Potency [9] | Potency [15] | activity change, positive = activation [16] -9.3% and -27.2% | Potency [20] | Potency [17] | Potency [18] | Potency [19]
active: Potency [8] 68.3 µM | Potency [11] 43.5 µM and 34.7 µM | Potency [12] 89.4 µM and 56.6 µM | Potency [14] 100 µM and 80 µM

CC1(C)CCC(C)(C)c2cc(C(=O)Nc3ccc(C(=O)O)cc3)ccc21
inactive: Potency [1] | Potency [3] | Potency [4] | Potency [5] | Potency [6] | Potency [7] | Potency [8] | Potency [9] | Potency [10] | Potency [11] | Potency [13] | activity change, positive = activation [16] -24.2% | Potency [20] | Potency [17] | Potency [19]
active: Potency [2] 79.6 µM

[Cl][Bi]([Cl])([c]1ccccc1)([c]1ccccc1)[c]1ccccc1
inactive: Potency [6] | Potency [18]
active: Potency [1] 13.6 µM | Potency [2] 12.6 µM | Potency [3] 21.6 µM | Potency [4] 19.2 µM | Potency [5] 12.1 µM | Potency [7] 6.08 µM | Potency [10] 2.16 µM | Potency [11] 19.4 µM | Potency [17] 2.44 µM | Potency [19] 7.71 µM

CCC1OCC(COc2ccc(Oc3ccccc3)cc2)O1 (stereo not given)
active: Potency [2] 17.8 µM | Potency [6] 21.7 µM | activity change, positive = activation [16] -1.58%
inactive: Potency [1] | Potency [3] | Potency [4] | Potency [5] | Potency [7] | Potency [8] | Potency [11] | Potency [12] | Potency [13] | Potency [15] | Potency [20] | Potency [18] | Potency [19]
